This is part of a sample that, as a whole, favours compounds with a hit. Of some 83,000 tested, about 20% had one in any assay.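 96-well plates, one dose, 48 hours. Percent growth reported; active if below 10.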 Values without a mark were called inactive. Activity calls are given as the source filed them.

One test has as its system OVCAR-8 ovarian. The test is described as follows: NCI-60 one-dose screen, 48 h (100 = growth as untreated, 0 = no growth, -100 = all killed). The following applies: 10 µM unless noted.
Take `O=C(Nc1nc2ccc(C(F)(F)F)cc2s1)c1cc(Cl)ccc1O`: the growth was 12.9%.
As to `NC(N)=NC(N)=Nc1cc2ccccc2c2ccccc12`, the growth was 45%.
On the same count and under the same terms, next, `CC(=O)Oc1c2c(nc3c1c1ccccc1n3Cc1ccccc1)-c1ccccc1C2`: 88.4%; `CN1C(=O)c2cc(Cl)nc3c(NC(=O)c4cccc(Cl)c4)c(Cl)c(NC(=O)c4cccc(Cl)c4)c1c23`: 2.78% (active).
Still for that read-out and setting: then `CCOCCc1c(O)nc(SC)[nH]c1=O`, with 103%; and `COc1ccc2[nH]c(=O)c(/C=C/C(=O)/C=C/c3ccc(O)c(OC)c3)cc2c1`, with 1.42% (active).
With `CCOC(=O)c1c(C)nc2c(c1N)/C(=C/c1cccs1)C(=O)N2Cc1ccccc1`, the growth was 70.7%.
The same measure, in the same setting: next, `O=C(CCc1nnc2sc(OCc3ccccc3)nn12)c1nc2ccc([N+](=O)[O-])cc2[nH]1`: 94.7%.
Same read-out and setting: then `COc1ccc2c(c1)Oc1nc(N)c(C#N)c(N)c1C2Sc1ccc(O)cc1` (centres undefined), with 102%; and `O=C(Nc1nccs1)c1noc2ccccc12`, with 94.7%; and `Cc1cccc(C)c1NCc1nnc(-c2ccco2)o1`, with 98.2%.
Consider `CCOC(=O)C1=C(C)n2nc(CC#N)c(C#N)c2NC1c1ccc(Cl)cc1` (centres undefined), for which the growth was 108%.
For `CCOc1ccccc1C(=O)/C=C/c1cc2ccccc2[nH]c1=O`, the growth was 7.43% (active).
On the same count and under the same terms, next, `COc1cc(NC(=O)Nc2cnc(Nc3ccc(N4CCOCC4)cc3)nc2Oc2ccc(F)cc2)cc(OC)c1`: 73.4%.
On the same count and under the same terms, then `Cc1cc(Cl)cc(CN(Cc2ccccc2)Cc2c(O)ccc3ccccc23)c1O`, with 98.5%.
In the case of `NC[C@@H]1CCN(c2cc3c(cc2F)c(=O)n(N)c(=O)n3Cc2ccc(-c3ccccc3)cc2)C1`, the growth was 96.3%.
Regarding `O=C(/C(=C/c1ccc([N+](=O)[O-])cc1)SCc1ccc(F)cc1)c1ccc(Cl)cc1`, the growth is 66.2%.
In the case of `COc1ccc(Cl)c([N+](=O)[O-])c1`, the growth is 106%.
In the case of `COc1cc(C)ccc1Oc1nc(Nc2ccc(N3CCOCC3)cc2)ncc1N=Cc1cc(C(F)(F)F)cc(C(F)(F)F)c1`, the growth was 63%.
Same read-out and setting: next, `c1ccc(-c2cn3ccnc3c(-c3ccc4c(c3)ncn4C3CCCCC3)n2)cc1`: 101%.
The same measure, in the same setting: next, `Nc1c(C(=O)Nc2cccc3ccccc23)sc2nc3c(cc12)COCC3`: 57.9%; `O=C1CCC23OC(C(O)c4ccccc4N12)C1C(Br)=NOC13` (centres undefined): 103%.
Still for that read-out and setting: then `O=Cc1[nH]c(Sc2ccccc2)c2ccccc12`, with 68.6%; and `CCOC(=O)c1sc(/N=C2\NC(=O)/C(=C/c3ccc(N4CCN(C)CC4)cc3)S2)nc1C`, with 110%; and `COc1cc(C2=NN(c3ccccc3)C(c3cccc(Nc4ccnc5cc(C(F)(F)F)ccc45)c3)C2)cc(OC)c1OC` (centres undefined), with 91.7%.
On to `COc1ccc(-c2cc(-c3nnc(SCC(=O)Nc4ccc(/C(C)=N\O)cc4)n3-c3ccccc3)c3cc(OC)ccc3n2)cc1`, for which the growth was 75.8%.
In the case of `COc1ccc(OCC(=O)OC(C)C)cc1`, the growth was 105%.
On to `CC1=C(CCCOC(=O)NCCCl)C2=C(C)C3(CC3)[C@@](C)(O)C(=O)C2=C1`, for which the growth was 36.9%.
On the same count and under the same terms, next, `Nc1ccccc1NS(=O)(=O)c1ccc(Cl)cc1`: 108%; `N#Cc1ccc(C2C3=C(CCCC3=O)OC3=C2C(=O)c2ccccc2C3=O)cc1` (centres undefined): 1.88% (active).
Turning to `C=CCn1c(SCC(=O)Nc2ccc(C(=O)/C=C/c3cc(OC)c(OC)c(OC)c3)cc2)nnc1-c1ccccc1`, the growth is 86.8%.
Same read-out and setting: then `NS(=O)(=O)c1ccc(C2C3=C(CCCC3=O)OC3=C2C(=O)c2ccccc2C3=O)cc1` (centres undefined), with -14.5% (active).
For the compound `COc1ccc2nc3nc4ccc[nH]c4cc3c2c1`, the growth is 96.6%.
The same measure, in the same setting: then `COc1ccc(Nc2nc(SCC(C)C)nc(-c3ccc(F)cc3)c2C#N)cc1`, with 89.4%.
For the compound `NC(=O)CN1C(=O)c2ccccc2C1=O`, the growth is 103%.
The same measure, in the same setting: then `COc1cccc(C(=O)OCCn2nc3c4c(cccc42)C(=O)c2ccccc2-3)c1O`, with 56.7%.
Same read-out and setting: then `c1ccc(-c2n(Cc3ccc4ccccc4n3)cc[n+]2Cc2ccc3ccccc3c2)cc1`, with 3.17% (active).

The next test relates to OVCAR-5 ovarian. The description is as above. The following applies: 10 µM unless noted.
In the case of `O=C(Nc1nc2ccc(C(F)(F)F)cc2s1)c1cc(Cl)ccc1O`, the growth was 28%.
As for `NC(N)=NC(N)=Nc1cc2ccccc2c2ccccc12`, the growth was 57.3%.
In the case of `CC(=O)Oc1c2c(nc3c1c1ccccc1n3Cc1ccccc1)-c1ccccc1C2`, the growth is 97%.
In the case of `CN1C(=O)c2cc(Cl)nc3c(NC(=O)c4cccc(Cl)c4)c(Cl)c(NC(=O)c4cccc(Cl)c4)c1c23`, the growth is 88.7%.
As to `CCOCCc1c(O)nc(SC)[nH]c1=O`, the growth is 87.3%.
For the compound `COc1ccc2[nH]c(=O)c(/C=C/C(=O)/C=C/c3ccc(O)c(OC)c3)cc2c1`, the growth is 59.4%.
As for `CCOC(=O)c1c(C)nc2c(c1N)/C(=C/c1cccs1)C(=O)N2Cc1ccccc1`, the growth is 119%.
Still for that read-out and setting: then `O=C(CCc1nnc2sc(OCc3ccccc3)nn12)c1nc2ccc([N+](=O)[O-])cc2[nH]1`, with 103%.
Consider `COc1ccc2c(c1)Oc1nc(N)c(C#N)c(N)c1C2Sc1ccc(O)cc1` (centres undefined), for which the growth was 118%.
On the same count and under the same terms, next, `O=C(Nc1nccs1)c1noc2ccccc12`: 103%; `Cc1cccc(C)c1NCc1nnc(-c2ccco2)o1`: 99.8%; `CCOC(=O)C1=C(C)n2nc(CC#N)c(C#N)c2NC1c1ccc(Cl)cc1` (centres undefined): 103%.
On to `CCOc1ccccc1C(=O)/C=C/c1cc2ccccc2[nH]c1=O`, for which the growth was 5.93% (active).
Same read-out and setting: next, `COc1cc(NC(=O)Nc2cnc(Nc3ccc(N4CCOCC4)cc3)nc2Oc2ccc(F)cc2)cc(OC)c1`: 113%; `Cc1cc(Cl)cc(CN(Cc2ccccc2)Cc2c(O)ccc3ccccc23)c1O`: 116%; `NC[C@@H]1CCN(c2cc3c(cc2F)c(=O)n(N)c(=O)n3Cc2ccc(-c3ccccc3)cc2)C1`: 111%.
For `O=C(/C(=C/c1ccc([N+](=O)[O-])cc1)SCc1ccc(F)cc1)c1ccc(Cl)cc1`, the growth was 95%.
For `COc1ccc(Cl)c([N+](=O)[O-])c1`, the growth was 102%.
As to `COc1cc(C)ccc1Oc1nc(Nc2ccc(N3CCOCC3)cc2)ncc1N=Cc1cc(C(F)(F)F)cc(C(F)(F)F)c1`, the growth was 75.7%.
The same measure, in the same setting: then `c1ccc(-c2cn3ccnc3c(-c3ccc4c(c3)ncn4C3CCCCC3)n2)cc1`, with 103%; and `Nc1c(C(=O)Nc2cccc3ccccc23)sc2nc3c(cc12)COCC3`, with 87.9%.
Same read-out and setting: next, `O=C1CCC23OC(C(O)c4ccccc4N12)C1C(Br)=NOC13` (centres undefined): 97.7%; `O=Cc1[nH]c(Sc2ccccc2)c2ccccc12`: 87.4%; `CCOC(=O)c1sc(/N=C2\NC(=O)/C(=C/c3ccc(N4CCN(C)CC4)cc3)S2)nc1C`: 110%.
As for `COc1cc(C2=NN(c3ccccc3)C(c3cccc(Nc4ccnc5cc(C(F)(F)F)ccc45)c3)C2)cc(OC)c1OC` (centres undefined), the growth was 104%.
Consider `COc1ccc(-c2cc(-c3nnc(SCC(=O)Nc4ccc(/C(C)=N\O)cc4)n3-c3ccccc3)c3cc(OC)ccc3n2)cc1`, for which the growth was 102%.
In the case of `COc1ccc(OCC(=O)OC(C)C)cc1`, the growth is 99.6%.
On the same count and under the same terms, next, `CC1=C(CCCOC(=O)NCCCl)C2=C(C)C3(CC3)[C@@](C)(O)C(=O)C2=C1`: 28.1%; `Nc1ccccc1NS(=O)(=O)c1ccc(Cl)cc1`: 95.3%.
Same read-out and setting: next, `N#Cc1ccc(C2C3=C(CCCC3=O)OC3=C2C(=O)c2ccccc2C3=O)cc1` (centres undefined): 126%; `C=CCn1c(SCC(=O)Nc2ccc(C(=O)/C=C/c3cc(OC)c(OC)c(OC)c3)cc2)nnc1-c1ccccc1`: 128%; `NS(=O)(=O)c1ccc(C2C3=C(CCCC3=O)OC3=C2C(=O)c2ccccc2C3=O)cc1` (centres undefined): -53.1% (active).
Still for that read-out and setting: next, `COc1ccc2nc3nc4ccc[nH]c4cc3c2c1`: 115%; `COc1ccc(Nc2nc(SCC(C)C)nc(-c3ccc(F)cc3)c2C#N)cc1`: 94.3%.
On to `NC(=O)CN1C(=O)c2ccccc2C1=O`, for which the growth is 102%.
Still for that read-out and setting: next, `COc1cccc(C(=O)OCCn2nc3c4c(cccc42)C(=O)c2ccccc2-3)c1O`: 69.3%.
In the case of `c1ccc(-c2n(Cc3ccc4ccccc4n3)cc[n+]2Cc2ccc3ccccc3c2)cc1`, the growth was 22%.

The values above are taken from PubChem BioAssay (NCI).
